# About 83,000 compounds went through this panel and 20% of them were active in at least one assay; those are over-represented in the sample as a whole.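 Testing used 96-well plates and a 48-hour single-concentration exposure. Example: -40 means 40% of the starting cells died.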 Values without a mark were called inactive. Active and inactive are the calls of the source. The calls were made as follows: active = growth percent below 10; inactive = the rest.
# Test system: MALME-3M melanoma
# Assay: NCI-60 one-dose screen, 48 h (100 = growth as untreated, 0 = no growth, -100 = all killed)
# Settings: 10 µM unless noted
row,SMILES,growth
1,COc1ccc2c(c1)c(/C=N/Nc1ccc3ccccc3n1)cn2C,12.6%
2,Cc1ccc(S(=O)(=O)c2nc(S(=O)(=O)c3ccc(C)cc3)c(N3CCN(C)CC3)s2)cc1,73.5%
3,COc1cc2c(c(OC)c1OC)C(=O)CC(c1cccc(NC(=O)c3cc(NC(=O)[C@H](C)N)ccc3Cl)c1)O2 (stereo not given in full),45.5%
4,Cc1ccc(C(=O)C(c2c[nH]c3ccccc23)c2c[nH]c3ccccc23)cc1,72.6%

# Test system: MDA-MB-231 breast
# Assay: as above
# Settings: 10 µM unless noted
row,SMILES,growth
1,O=C(c1ccccc1)c1ccc2nc(-c3ccc(F)cc3)[nH]c2c1,42.2%
2,CC1(C)CC[C@]2(C(=O)O)CC[C@]3(C)C(=CCC4[C@@]5(C)C[C@@H](O)[C@@H]6OC(c7ccc(F)cc7)OC[C@@]6(C)C5CC[C@]43C)C2C1 (stereo not given in full),50.6%
3,N/C(=N\c1nc2ccccc2s1)NC(=O)Nc1ccc(Cl)cc1Cl,-83.4% (active)
4,CCCCSc1nc(Nc2ccc(S(N)(=O)=O)cc2)c(C#N)c(-c2cc(OC)c(OC)c(OC)c2)n1,42.5%
5,O=C(COc1ccc2c(c1)CCCC(=O)N2)NCc1ccccc1,82.4%
6,Nc1nc(-c2ccccc2)c(N=Nc2ccc([N+](=O)[O-])cc2Cl)s1,87.8%
7,CC1(C)CC[C@]2(C(=O)O)CC[C@]3(C)C(=CCC4[C@@]5(C)C[C@@H](O)[C@@H]6OC(c7cccc(Br)c7)OC[C@@]6(C)C5CC[C@]43C)C2C1 (stereo not given in full),71.2%
8,C#CCOc1ccc(/C=N/Nc2nc(-c3cc4cc(OC)ccc4oc3=O)cs2)cc1OC,44%
9,N#Cc1c(NCc2ccccc2)n[nH]c1Nc1ccccc1,66.3%
10,COc1cc2oc(-c3cccc(C(=O)Nc4ccc(Cl)cc4)c3)cc(=O)c2c(OCC(=O)N[C@@H](Cc2ccccc2)C(=O)O)c1OC,96.1%
11,Cn1cc(-c2cc3nc(-c4c[nH]c5ccc(Cl)cc45)cc(N)n3n2)c2ccccc21,-56.2% (active)
12,C#C[C@]1(O)CC[C@H]2[C@@H]3CC=C4c5sc(-c6ccc([N+](=O)[O-])cc6)nc5CC[C@]4(C)[C@H]3CC[C@@]21C,-23.5% (active)
13,O=C(CSc1nc2ccccc2c(=O)[nH]1)NCCN1CCCCC1,100%
14,C#CCOc1cc(N(CC)CC)ccc1C(C(=O)NC(C)(C)C)N(C(=O)C1CCc2cc(F)ccc2O1)c1ccc(F)c(Cl)c1 (stereo not given),55.5%
15,O=c1oc2ccccc2cc1-c1csc(N2N=C(c3ccccc3)CC2c2ccc(N3CCOCC3)cc2)n1 (stereo not given),90.3%
16,Cn1cc(-c2cc(N)n3nc(-c4cn(C)c5ncccc45)cc3n2)c2cccnc21,-22.4% (active)
17,COc1ccc(-c2ccnc(SCc3cc4cc(OC)ccc4[nH]c3=O)n2)cc1,22.7%
18,CN(C)c1ccnc(NCCCSC(c2ccccc2)(c2ccccc2)c2ccccc2)c1,31%

row,SMILES,growth
1,O=C(Cn1c(/C=C/c2ccccc2)nc2ccccc2c1=O)Nc1ccccc1,24.8%
2,C#CCOc1cc(N(CC)CC)ccc1C(C(=O)NC(C)(C)C)N(C(=O)C1CCc2cc(F)ccc2O1)c1cc(C)cc(C)c1 (stereo not given),46.7%
3,COc1cc2c(c(OC)c1OC)C(=O)CC(c1cccc(NC(=O)c3cc(NC(=O)[C@@H](N)CO)ccc3C)c1)O2 (stereo not given in full),111%
4,C#CCOc1ccc(/C=N/Nc2nc(-c3ccc(F)cc3)cs2)cc1OC,73.5%
5,Cc1cc2c(cc1Cl)C(=O)/C(=C/c1ccc(F)cc1)O2,90.1%
6,Cn1cc(-c2cc3nc(-c4cn(C)c5ncccc45)cc(N)n3n2)c2cc(Cl)ccc21,-96.2% (active)
7,COc1ccc2[nH]cc(-c3cc(N)n4nc(-c5cn(C)c6ccccc56)cc4n3)c2c1,-44.8% (active)
8,COc1ccc(Cc2nn(CC(=O)N/N=C/c3ccc(F)cc3)c(=O)c3c(C)noc23)cc1,31.3%
9,Cc1ccc(NCC(=O)Cn2cc(COc3ccc(C=Nc4cnc5ccccc5c4)cc3)nn2)cc1,107%
10,Cc1cccc(NC(=O)CN2CCN(c3ncnc4c3cnn4-c3ccccc3)CC2)c1,87.4%
11,Cn1cc(-c2nc(N)nnc2-c2c[nH]c3ccc(F)cc23)c2cc(Br)cnc21,5.57% (active)
12,COc1ccc2[nH]cc(-c3nnc(N)nc3-c3cn(C)c4ncc(Br)cc34)c2c1,45.8%
13,COc1ccc(NC(=O)[C@H](C)N)cc1C(=O)Nc1cccc(C2CC(=O)c3c(cc(OC)c(OC)c3OC)O2)c1 (stereo not given in full),87.3%
14,CC1(C)CC[C@]2(C(=O)O)CC[C@]3(C)C(=CCC4[C@@]5(C)C[C@@H](O)[C@@H]6OC(c7ccco7)OC[C@@]6(C)C5CC[C@]43C)C2C1 (stereo not given in full),59.7%
15,COc1ccc2c(c1)c(/C=N/Nc1ccc3ccccc3n1)cn2C,-23.1% (active)
16,Cc1ccc(S(=O)(=O)c2nc(S(=O)(=O)c3ccc(C)cc3)c(N3CCN(C)CC3)s2)cc1,84.4%
17,COc1cc2c(c(OC)c1OC)C(=O)CC(c1cccc(NC(=O)c3cc(NC(=O)[C@H](C)N)ccc3Cl)c1)O2 (stereo not given in full),52.5%
18,Cc1ccc(C(=O)C(c2c[nH]c3ccccc23)c2c[nH]c3ccccc23)cc1,24.2%
